Experiment [1] is described as follows: inhibitors of TNFa-induced NFkB p65 translocation, primary screen, imaging, HUVEC, MLSMR starter and 10KST1 sets (AID 438;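 active = inhibition above 20% together with a positive visual image hit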;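 note: compound added about 3h40 before a 20 min TNFalpha stimulation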;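 for inhibition: signal is the nuclear over cytoplasmic p65 intensity ratio per well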). The following applies: HUVEC TNFa-induced p65 nuclear translocation; cell count: measured here: nuclei count (cytotoxicity indicator), at 2.08 µM; inhibition: at 2 µM, stronger effect = higher value, 0% TNFa-plus-vehicle, 100% no-TNFa wells.
The nature of experiment [2]: reduction of polyQ htt aggregates in cells – imaging, exon1htt(103Q)mCFP cells, high-content imaging, primary screen (AID 483;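 active = visual image review flags a hit and inhibition of aggregation exceeds 20%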;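 note: compound exposure lasted 3 days before fixation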;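 for nuclei count: percent of the per-plate median nuclei count of sample wells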). The following applies: exon1htt(103Q)mCFP cell line, aggregate imaging, at 2 µM; inhibition of aggregation: stronger effect = higher value; nuclei count: measured here: cell count, toxicity.
Experiment [3] can be described thus: endothelial E-selectin expression blockers – imaging, HUVEC, immunofluorescence, MLSMR starter and 10KST1 sets, primary screen (AID 487;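 active = visually confirmed hit in the image check and inhibition above 20%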;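 for inhibition: signal is fraction of cell area covered by stained E-selectin grains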;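 for nuclei count: 100% = median nuclei count of all wells on the same plate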). Particulars: HUVEC TNFalpha-induced E-selectin immunofluorescence imaging, at 2 µM; inhibition: stronger effect = higher value; nuclei count: measured here: cell number, toxicity.
The target of experiment [4] is Voltage-gated potassium channel subunit beta-2 (Rattus norvegicus) (UniProt P62483). In words: inhibitors of rat Kvbeta2 reductase activity – biochemical, NADPH fluorescence, primary screen (AID 622).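 Note: slope of raw intensity against log time taken from 70 to 1610 s.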 The following applies: recombinant KvBeta, 4-cyanobenzaldehyde reduction, at 10 µM, stronger effect = higher value.
For experiment [5] the target is unchanged. In words: enhancers of rat Kvbeta2 NADPH turnover – biochemical, NADPH fluorescence, primary screen (AID 623;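 active = NADPH fluorescence slope more negative than the mean of all samples by about 3 SD, 99.7% confidence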;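 note: fluorescence intensity change per second fitted from 20 to 320 s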). Particulars: Recombinant KvBeta, NADPH fluorescence decrease slope, 10 min; at 10 µM; stronger effect = lower value.
The target of experiment [6] is Alpha-2C adrenergic receptor (Homo sapiens) (UniProt P18825). In words: compounds altering alpha2C-coupled GIRK flux – cell-based, HEK293 alpha2C/GIRK1/2, thallium flux, primary screen (AID 624;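 active = fluorescence slope after compound addition differing from the mean of all screened samples at 99.7% confidence, in either direction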;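 note: slope of fluorescence ratio to pre-addition baseline per second over 15 to 24 s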). Particulars: thallium flux BTC fluorescence, at 10 µM, actives lie on both sides.
The nature of experiment [7]: blockers of RIG-like receptor reporter activation – cell-based, Sendai virus stimulus, luciferase, 10K MLSCN set, TLR/RLR signaling modifier project, primary screen (AID 602276;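 active = inhibition at or above 50% at 10 µM; inactive = inhibition below 50%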;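 note: firefly luciferase from ISG56 promoter only with Renilla not read in this screen; 0% = Sendai virus plus DMSO and 100% = medium plus DMSO without virus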). Particulars: HEK293 RL24 IRF3 luciferase reporter, at 10 µM, stronger effect = higher value. (In general: In a reporter assay the amount or activity of a reporter protein is the signal.)
The nature of experiment [8]: TLR3 IRF3 reporter activation blockers – cell-based, poly I:C stimulus, luciferase, 10K MLSCN set, primary screen (AID 602277;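 active = inhibition of the reporter signal at or above 50%; inactive = inhibition below 50%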). The following applies: HEK293-TLR3 RL24 IRF3 luciferase reporter, at 10 µM, stronger effect = higher value.

The text below walks through data of PubChem BioAssay.

Calls of active or inactive are those of the source.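 Rule for the calls, unless noted: active = fluorescence slope higher than the sample average by over 3 SD (cut at about -0.22 in these data, passing the limit was not always enough); inactive = the rest.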

As a reminder, the inhibition is the drop in the measured response relative to a control, in per cent.

Voltage-gated potassium channel subunit beta-2 (Rattus norvegicus), sequence (P62483 whole entry, looked up): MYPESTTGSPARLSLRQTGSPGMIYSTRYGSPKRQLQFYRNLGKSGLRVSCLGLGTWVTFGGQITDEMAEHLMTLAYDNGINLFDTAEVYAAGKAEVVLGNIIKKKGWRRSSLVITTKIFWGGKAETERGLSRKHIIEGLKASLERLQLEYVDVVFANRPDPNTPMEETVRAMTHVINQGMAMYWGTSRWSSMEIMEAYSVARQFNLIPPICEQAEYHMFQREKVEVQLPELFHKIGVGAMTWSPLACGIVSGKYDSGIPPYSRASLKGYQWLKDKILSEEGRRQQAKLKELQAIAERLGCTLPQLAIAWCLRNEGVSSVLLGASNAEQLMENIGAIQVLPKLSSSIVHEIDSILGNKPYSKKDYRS
Alpha-2C adrenergic receptor (Homo sapiens), sequence (P18825 whole entry, looked up): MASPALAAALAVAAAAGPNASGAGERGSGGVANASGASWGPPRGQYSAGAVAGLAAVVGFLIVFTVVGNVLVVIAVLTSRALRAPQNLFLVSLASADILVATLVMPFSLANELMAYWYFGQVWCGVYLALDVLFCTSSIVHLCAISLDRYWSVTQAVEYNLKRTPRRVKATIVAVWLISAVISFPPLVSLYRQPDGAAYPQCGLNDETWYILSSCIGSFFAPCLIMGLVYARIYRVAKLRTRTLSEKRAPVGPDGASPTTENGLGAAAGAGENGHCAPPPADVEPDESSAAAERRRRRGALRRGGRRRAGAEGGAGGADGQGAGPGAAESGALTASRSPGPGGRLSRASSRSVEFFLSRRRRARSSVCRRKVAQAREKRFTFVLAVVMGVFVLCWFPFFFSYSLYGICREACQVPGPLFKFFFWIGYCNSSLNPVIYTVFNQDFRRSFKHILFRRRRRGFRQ

For the molecule `Cn1c(=O)[nH]c(=O)c2c1nc(NCCCn1ccnc1)n2Cc1ccccc1`, the cell count in experiment [1] stood at 433. The inhibition in experiment [1] is 0.3% (inactive); in experiment [3] it was -46.4% (inactive); in experiment [7], -9.45% (inactive); in experiment [8], -6.06% (inactive). Also, in experiment [2], the inhibition of aggregation was -7.8% (inactive). The nuclei count in experiment [2] was 130%; in experiment [3], 119%. Moreover, in experiment [4], the fluorescence slope is -0.603 (inactive). In addition, the NADPH fluorescence slope in experiment [5] was -3.4e-05 (inactive). Also, in experiment [6], the slope was 0.00342 (inactive).
For `Cc1ccccc1CN1CCN(C(=O)c2cccc(F)c2)CC1`, the cell count in experiment [1] was found to be 284. For the same molecule, the inhibition in experiment [1] was -13% (inactive); in experiment [3], 2.5% (inactive); in experiment [7], 7.31% (inactive); in experiment [8], 12% (inactive). The inhibition of aggregation in experiment [2] was 14.5% (inactive). Also, the nuclei count stood at 91.7% in experiment [2] and 119% in experiment [3]. The fluorescence slope in experiment [4] was -0.411 (inactive). Besides, the NADPH fluorescence slope in experiment [5] is -1.4e-05 (inactive). The slope in experiment [6] is 0.00429 (inactive).
For the molecule `CCn1ncc(C2=NOC(C(=O)Nc3ccc4c(c3)OCO4)C2)c1C` (stereo not drawn), the cell count in experiment [1] came out at 640. The inhibition in experiment [1] was -0.3% (inactive); in experiment [3], -156% (inactive); in experiment [7], -17.8% (inactive); in experiment [8] it was -34% (inactive). Further, the inhibition of aggregation in experiment [2] is 0.2% (inactive). The values for the nuclei count in experiment [2] and in experiment [3] were 99.9% and 112%, respectively. Further, in experiment [4], the fluorescence slope is -0.5 (inactive). Moreover, in experiment [5], the NADPH fluorescence slope was -0.000277 (inactive). The slope in experiment [6] is 0.00345 (inactive).
In the case of `O=C(N1CCN(c2ccccc2F)CC1)C12CC3CC(CC(C3)C1)C2`, the cell count in experiment [1] was determined as 242. Further, the inhibition in experiment [1] was 3.4% (inactive); in experiment [3], 17.9% (inactive); in experiment [7], 7.35% (inactive); in experiment [8] it was 14.4% (inactive). Further, the inhibition of aggregation in experiment [2] was -2.5% (inactive). Further, the nuclei count turned out to be 99.4% in experiment [2] and 95% in experiment [3]. Also, the fluorescence slope in experiment [4] was -0.387 (inactive). The NADPH fluorescence slope in experiment [5] is 2.5e-05 (inactive). Also, in experiment [6], the slope is 0.00709 (inactive).
Consider `Cc1ccccc1-c1nc(CN2CCC(C(=O)N3CCC(C(N)=O)CC3)CC2)c(C)o1`, for which the cell count in experiment [1] is 576. In addition, the inhibition in experiment [1] is 6.1% (inactive); in experiment [3], 7.6% (inactive); in experiment [7], 7.94% (inactive); in experiment [8] it was 40.4% (inactive). For the same molecule, the inhibition of aggregation in experiment [2] was 1.2% (inactive). Besides, the nuclei count stood at 87.6% in experiment [2] and 87.8% in experiment [3]. In addition, the fluorescence slope in experiment [4] is -0.548 (inactive). In experiment [5], the NADPH fluorescence slope is -3.8e-05 (inactive). The slope in experiment [6] was 0.00557 (inactive).
As to `CC(C)CCN(C)C1CCN(S(=O)(=O)c2ccc(F)cc2)CC1`, the cell count in experiment [1] is 638. Further, the inhibition is 0.8% (inactive) in experiment [1], -35.4% (inactive) in experiment [3], 10.6% (inactive) in experiment [7] and 40.9% (inactive) in experiment [8]. In addition, the inhibition of aggregation in experiment [2] is -2.4% (inactive). Moreover, the nuclei count in experiment [2] stood at 82.9%; in experiment [3], 121%. For the same molecule, the fluorescence slope in experiment [4] is -0.543 (inactive). Moreover, the NADPH fluorescence slope in experiment [5] was 1.3e-05 (inactive). Also, the slope in experiment [6] was 0.00577 (inactive).
In the case of `COC(=O)c1ccc(Oc2nc(NC(C)C)nc(N(C)C)n2)cc1`, the cell count in experiment [1] worked out at 632. Further, the inhibition in experiment [1] was 28.3% (inactive); in experiment [3], -112% (inactive); in experiment [7], -2.9% (inactive); in experiment [8], 15.7% (inactive). For the same molecule, the inhibition of aggregation in experiment [2] was -21.7% (inactive). Further, the nuclei count is 94.4% in experiment [2] and 106% in experiment [3]. For the same molecule, in experiment [4], the fluorescence slope was -0.468 (inactive). In addition, the NADPH fluorescence slope in experiment [5] is 2.5e-05 (inactive). Besides, in experiment [6], the slope is 0.00595 (inactive).
Consider `Cc1ccc(CC2SC(=O)NC2=O)cc1Cl` (stereo not drawn), for which the cell count in experiment [1] is 790. In addition, the inhibition in experiment [1] is 10.4% (inactive); in experiment [3], 0% (inactive); in experiment [7], 10.2% (inactive); in experiment [8] it was 12% (inactive). In addition, in experiment [2], the inhibition of aggregation is -3% (inactive). Besides, the figures for the nuclei count in experiment [2] and in experiment [3] were 97.9% and 119%, respectively. In addition, the fluorescence slope in experiment [4] is -0.488 (inactive). Also, the NADPH fluorescence slope in experiment [5] was -5.4e-05 (inactive). Moreover, the slope in experiment [6] is 0.00487 (inactive).
Regarding `Cc1cccc(-n2c(SCc3cc(=O)n4ccsc4n3)nc3ccccc32)c1`, the cell count in experiment [1] is 439. Moreover, the inhibition in experiment [1] was 5.1% (inactive); in experiment [3] it was -73.8% (inactive); in experiment [7], -11% (inactive); in experiment [8] it was -9.49% (inactive). For the same molecule, the inhibition of aggregation in experiment [2] is -3.6% (inactive). Also, the nuclei count in experiment [2] came to 97.1%; in experiment [3], 112%. In addition, the fluorescence slope in experiment [4] is -0.525 (inactive). Further, the NADPH fluorescence slope in experiment [5] is 1.8e-05 (inactive). The slope in experiment [6] is 0.00495 (inactive).
Turning to `CCOC(=O)Cn1c(N2CCOCC2)nc2c1c(=O)[nH]c(=O)n2C`, the cell count in experiment [1] is 673. Further, the inhibition in experiment [1] was -8.7% (inactive); in experiment [3], -0.1% (inactive); in experiment [7] it was 9.13% (inactive); in experiment [8], 21.5% (inactive). In addition, the inhibition of aggregation in experiment [2] was -18.2% (inactive). Moreover, the values for the nuclei count in experiment [2] and in experiment [3] were 118% and 107%, respectively. Besides, the fluorescence slope in experiment [4] was -0.415 (inactive). Also, in experiment [5], the NADPH fluorescence slope was -6.2e-05 (inactive). Besides, in experiment [6], the slope is 0.00268 (inactive).
Turning to `CCc1nnc(NC(=O)c2ccc(S(=O)(=O)NCC(C)C)cc2)s1`, the cell count in experiment [1] turned out to be 494. Also, the inhibition in experiment [1] is -4.1% (inactive); in experiment [3], -73.7% (inactive); in experiment [7], -15.9% (inactive); in experiment [8], -61.5% (inactive). Also, in experiment [2], the inhibition of aggregation is -18.5% (inactive). In addition, the nuclei count in experiment [2] came to 100%; in experiment [3], 210%. In addition, in experiment [4], the fluorescence slope was -0.491 (inactive). In addition, the NADPH fluorescence slope in experiment [5] is -3.9e-05 (inactive). Besides, in experiment [6], the slope was 0.00682 (inactive).
On to `C#CC1(O)CC(C)N(C)C(C)C1` (stereo not drawn), for which the cell count in experiment [1] worked out at 266. Moreover, the inhibition in experiment [1] is -0.3% (inactive); in experiment [3], -76% (inactive); in experiment [7], 11% (inactive); in experiment [8] it was 17.2% (inactive). In experiment [2], the inhibition of aggregation was 41.8% (active). The nuclei count is 71.2% in experiment [2] and 186% in experiment [3]. The fluorescence slope in experiment [4] is -0.606 (inactive). Besides, the NADPH fluorescence slope in experiment [5] was 3.5e-06 (inactive). For the same molecule, in experiment [6], the slope is 0.00632 (inactive).
For the molecule `COC(=O)c1cc(=O)n(Cc2ccc3c(c2)OCO3)c(=Nc2ccccc2)s1`, in experiment [1], the cell count stood at 575. For the same molecule, the inhibition was 2.9% (inactive) in experiment [1], -30.3% (inactive) in experiment [3], 12.2% (inactive) in experiment [7] and 27.1% (inactive) in experiment [8]. Further, in experiment [2], the inhibition of aggregation is 8.9% (inactive). Moreover, the nuclei count in experiment [2] stood at 124%; in experiment [3], 107%. For the same molecule, the fluorescence slope in experiment [4] is -0.545 (inactive). Moreover, in experiment [5], the NADPH fluorescence slope is -3.4e-05 (inactive). Also, the slope in experiment [6] was 0.00623 (inactive).
